Compounds with a hit are over-represented: about 3.9% of the library has one in this group of screens.
GDH-TPI counter: GDH-TPI coupled enzyme inhibition counter-screen. inhibition, % at 4.8 µM. 1.2% of 360,000 active. AID 588335. GDH-TPI coupled enzyme counterscreen, NADH absorbance; in the data active = inhibition above about 30%;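 also: 0% = DMSO wells and 100% = wells lacking the enzyme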
PrPC surface inh: inhibitors of human cell surface prion protein PrPC; TR-FRET read-out; inhibition, % at 13.8 µM; 0.43% of 370,000 active; AID 720596; in the data active = inhibition above about 24%; also: 0% = median of the test wells and 100% = reference compound wells
3CLpro inhibitor: SARS-CoV 3CLpro protease inhibition; AID 1706; inhibition, % at 6 µM; recombinant SARS-CoV 3CLpro, quenched FRET peptide cleavage; 0.14% of 290,000 active; P0C6X7; in the data active = inhibition above about 12%
Mtb FBA inh: Mtb fructose-bisphosphate aldolase inhibition; AID 588726; inhibition, % at 1 µM; 2.3% of 360,000 active; purified M. tuberculosis FBA, fluorescence read-out; P9WQA3; in the data active = inhibition above about 27%;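 also: 0% = vehicle and 100% = reference inhibitor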
Target sequence (P9WQA3 whole entry, looked up): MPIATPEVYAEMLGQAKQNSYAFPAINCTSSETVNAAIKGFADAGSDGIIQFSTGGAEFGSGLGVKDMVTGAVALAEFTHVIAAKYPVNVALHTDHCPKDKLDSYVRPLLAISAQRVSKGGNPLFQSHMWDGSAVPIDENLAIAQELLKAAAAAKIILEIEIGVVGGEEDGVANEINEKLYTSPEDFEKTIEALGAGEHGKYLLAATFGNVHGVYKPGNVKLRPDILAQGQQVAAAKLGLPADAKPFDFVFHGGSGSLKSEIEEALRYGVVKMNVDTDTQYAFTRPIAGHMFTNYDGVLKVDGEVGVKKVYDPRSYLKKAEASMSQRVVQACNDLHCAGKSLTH
Vc quorum ag: quorum light induction in luxS cqsA deficient V. cholerae; V. cholerae BH1578 lux reporter, luminescence, 6 h; activation, % at 18.7 µM; 0.16% of 350,000 active; AID 588436; in the data active = activation mostly above about 9.7%, no sharp cut-off
Active calls of the source: *; i = inactive; . = not tested or not shown; + = active, no number.

SMILES	GDH-TPI counter	PrPC surface inh	3CLpro inhibitor	Mtb FBA inh	Vc quorum ag
CC(=O)c1c(C)n(CCc2ccc(Cl)cc2)c2ccc(O)cc12	52*	-8	-1	0	0
COc1ccc(-c2nc(C#N)c(N3CCCCCC3)o2)cc1OC	31*	12	2	+	2
CCOc1ccc(C2Nc3ccccc3NC3=C2C(=O)CC(C)(C)C3)cc1OC (stereo unspecified)	10	0	0	-2	2
Clc1ccc2c(c1)-c1ccccc1C1=NCCN12	20	12	.	51*	-6
Clc1ccccc1OCCNc1nc(NCC2CC2)nc2ccsc12	6	13	.	0	i
CCOC(=O)N1CCC2(CC1)CC(=O)c1cc(O)ccc1O2	12	3	-4	2	-1
CC(C)OC(=O)C1C2C=CC3(CN(CC4CCCO4)C(=O)C13)O2 (stereo unspecified)	1	2	1	8	21*
CCCCN(CC)CCCNC(=O)c1cc2cc3ccc(OC)cc3nc2o1	36*	-30	-3	+	-1
O=C(NN1C(=O)NC2(CCCCC2)C1=O)c1cc2cc(Cl)ccc2o1	0	-5	.	0	i
CCc1cc(C(=O)Nc2ccc(S(=O)(=O)NC3=NCCCCC3)cc2)sc1C	3	9	.	0	i
Cc1ccc(-c2nnc(N)s2)cc1	2	-3	-7	4	0
COc1ccc2cc3[n+](cc2c1OC)CCc1cc2c(cc1-3)OCO2	35*	-44	-4	-2	-1
CC(=O)NC12CC3CC(C1)CC(C(=O)N1CCN(c4ncccn4)CC1)(C3)C2	4	-1	0	-1	3
COc1ccccc1N1CCN(C(=O)c2ccc3c(c2)nc(C)n3-c2cc(OC)c(OC)c(OC)c2)CC1	.	-9	.	.	.
Cc1ccc(C)c(-c2nc3ccc(N)cc3[nH]2)c1	-2	11	6	189*	3
O=C(N=Nc1c(O)[nH]c2ccccc12)Nc1ccccc1	31*	-9	.	2	.
O=C(c1cc(COc2ccc3ncccc3c2)on1)N1CCC(O)CC1	0	9	5	0	i
Cc1cccc(-n2c3nc(=O)[nH]c(=O)c-3cc3c(C)nn(-c4ccccc4)c32)c1C	12	-5	3	+	0
CNc1cncc(-c2cccc(NS(C)(=O)=O)c2)n1	19	-8	.	168*	i
CCN1CCN(CCCNC(=O)c2cc3cc4ccc(OC)cc4nc3o2)CC1	25	.	-6	+	.
C=CCn1c(O)c(C=NCCN2CCOCC2)c(=O)[nH]c1=S	48*	2	0	-3	0
NS(=O)(=O)c1cc(C(=O)N=Nc2c(O)[nH]c3ccccc23)ccc1Cl	34*	-34	-5	2	0
Cc1nc2[nH]c(=S)n(C)c(=O)c2nc1C	10	-4	-4	0	0
O=C(NC1CCC1)O[C@H]1CC[C@@]23CCCN2C(=O)CCC[C@H]3C1	.	1	.	.	.
CN(/N=C/c1cc(Cl)cc(Cl)c1O)c1c(Cl)cccc1[N+](=O)[O-]	37*	-1	4	-4	0
SMILES	GDH-TPI counter	PrPC surface inh	3CLpro inhibitor	Mtb FBA inh	Vc quorum ag
CSc1nncn1/N=C/c1ccc2c(c1)OCO2	35*	1	-2	1	-1
COC(=O)[C@@]1(Cc2ccc(OC)cc2)[C@H]2c3cc(C(=O)N4CCCC4)n(Cc4ccccc4)c3C[C@H]2CN1C(=O)c1ccccc1	.	6	.	.	.
CC1CCCN(Cc2c(O)ccc3c(=O)c(-c4ccc(Cl)cc4)coc23)C1 (stereo unspecified)	4	-4	1	14	i
CN(c1ccccc1)c1ccc(/C=C(\CCC(=O)O)c2nc3ccccc3s2)cc1[N+](=O)[O-]	23	-9	5	0	0
CC1(C)Cc2c(sc(/N=C/N3CCOCC3)c2C#N)C(C)(C)N1	25	2	-2	1	5
CCC(CC)=NNc1ccc(S(N)(=O)=O)cc1[N+](=O)[O-]	7	-21	0	-10	0
CCOC(=O)c1cc2c(=O)n3ccccc3nc2n(Cc2ccco2)c1=NC(=O)c1cccnc1	14	-15	-3	131*	i
COCCn1c(=NC(=O)c2cc3ccccc3oc2=O)sc2cc(S(N)(=O)=O)ccc21	49*	3	2	2	0
O=C(N/N=C/c1ccc([N+](=O)[O-])o1)c1cc(-c2ccncc2)nc2ccccc12	40*	-10	5	1	0
CC(=O)Nc1cc2nn(-c3ccccc3)nc2cc1Cl	26	-7	-4	24	i
c1cnn(-c2cncc(-n3cccn3)n2)c1	32*	-4	0	16	1
CCCCC(NC(=O)COc1cc2c(c3oc(=O)cc(C)c13)CCC(C)(C)O2)C(=O)O (stereo unspecified)	26	17	3	+	i
COc1ccc(C)cc1-n1nnnc1SC/C(O)=C(\C#N)c1nc2ccccc2[nH]1	36*	0	4	-3	-3
COc1ccc(-c2nc(C#N)c(N3CCCCCC3)o2)cc1	17	10	1	194*	i
Cc1c(C)c2cc(Cl)c(O)c(CN3CCCCC3)c2oc1=O	.	.	1	.	.
COc1ccc(-n2cc(CN3CCCC3)c(-c3cccc(F)c3)n2)cc1	1	2	3	22	-2
N#Cc1c(-c2ccco2)cc(-c2cccnc2)nc1N	20	-7	2	181*	i
CC(C)OC(=O)CSc1nnc2c3ccccc3n(C)c2n1	15	-11	-2	-2	0
CCN1CCN(c2oc(-c3ccc([N+](=O)[O-])cc3)nc2C#N)CC1	1	-31	3	-1	-1
Cc1cc(-c2csc3nc[nH]c(=S)c23)cc(C)c1C	40*	-9	3	3	-1
COc1ccc(OC)c(NC(=O)CSc2ccc3nnc(-c4cccnc4)n3n2)c1	1	-2	4	0	i
COc1ccc(CCNC(=O)CSc2nc(=O)n3cc(C)ccc3n2)cc1OC	14	5	.	-1	-1
COc1cc(C(=O)Nc2ccc(Nc3ccccc3)cc2)cc(OC)c1OC	14	-1	3	-1	0
CCCCOc1ccc(C2OC34CCCCC3C(C#N)(C#N)C2(C#N)C(=N)O4)cc1 (stereo unspecified)	-3	.	-1	73*	i
COc1cc(C2Nc3ccc4ccccc4c3C3=C2C(=O)CC(C)(C)C3)ccc1OCC(=O)O (stereo unspecified)	2	-7	-2	121*	0
C[C@@H]1C(c2cccc(Cl)c2)=NN(c2ccc(Br)cc2)[C@H]1C(=O)N1CCOC1=O	16	.	.	56*	1
COc1cc(NC(=O)c2ccc(-c3cn[nH]c3)c3ccoc23)cc(OC)c1OC	13	5	.	0	0

Screens deposited in PubChem by several laboratories.
